Screen size: about 370,000 compounds; about 4,800 (1.3%) were called active.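 The calls were made as follows: active = inhibition above about 21% made by adding two undisclosed values (limit read from the data); inactive = the rest.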 Only a selection was taken, and actives are over-represented in it overall.

Results on 91 compounds are retold here after PubChem BioAssay AID652257 (The Scripps Research Institute Molecular Screening Center, 2013).

This test deals with Protein arginine N-methyltransferase 1 (Homo sapiens) (UniProt Q99873). As to the kind of experiment: human PRMT1 activity-probe blockers – biochemical, fluorescence polarization, primary screen (AID 652257). The conditions noted are these: recombinant PRMT1, activity-based probe fluorescence polarization; at 2.79 µM; active compounds read high. (In general: In fluorescence polarisation assays a small probe gives low polarisation when free and higher when bound to something large.)
Chain of Protein arginine N-methyltransferase 1 (Homo sapiens) (Q99873 whole entry, looked up): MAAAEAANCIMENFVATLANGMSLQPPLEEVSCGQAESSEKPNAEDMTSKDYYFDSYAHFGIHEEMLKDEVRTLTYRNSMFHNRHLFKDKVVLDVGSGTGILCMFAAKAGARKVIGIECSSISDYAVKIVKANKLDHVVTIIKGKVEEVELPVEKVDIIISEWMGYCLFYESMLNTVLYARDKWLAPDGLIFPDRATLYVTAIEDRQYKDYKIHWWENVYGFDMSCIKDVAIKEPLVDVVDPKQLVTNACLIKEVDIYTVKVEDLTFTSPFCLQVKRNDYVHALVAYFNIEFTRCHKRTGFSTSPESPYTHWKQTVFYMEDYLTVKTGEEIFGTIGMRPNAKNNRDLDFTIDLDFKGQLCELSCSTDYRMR
For `CCCC1CCC2(CCCN2CCOC(=O)NCc2ccccc2)CC1` (stereo unspecified), the inhibition (usually the change of the read-out against control, counted positive when it falls) is 5.29% (inactive). Consider `NS(=O)(=O)c1ccc(NC(=O)COC(=O)c2c3c(nc4ccccc24)/C(=C\c2ccc4c(c2)OCO4)CCC3)cc1`, for which the inhibition is 139% (active). On to `CN(C)S(=O)(=O)c1cccc(C(=O)N/N=C\c2ccco2)c1`, for which the inhibition was -2.34% (inactive). Consider `CCN(CC)C(=O)c1nc[nH]c1C(=O)N(C)Cc1ccccc1`, for which the inhibition was 0.76% (inactive). `Cc1cccnc1NC(=O)Cn1c(=O)oc2ccccc21`: the inhibition was 5.97% (inactive). As to `Cc1ccc(NC(=O)c2cc(C)nn2-c2ccccc2)c(C)c1`, the inhibition was -2.87% (inactive). Take `O=C(COC(=O)c1ccccc1SCC(=O)N1CCCC1)Nc1ccccc1OC(F)F`: the inhibition is 2.04% (inactive). As to `C=CCN1C(=O)[C@H](CC(=O)NCCCN2CCCC2=O)[C@@]2(C(=O)OCC)CCCC=C12`, the inhibition was 0.15% (inactive).

Regarding `CN(c1ccccc1)S(=O)(=O)c1ccc(C(=O)NCc2cccnc2)cc1`, the inhibition was -4.64% (inactive). `CC1CCN(C(=S)c2ccc(-c3ccc(Cl)cc3Cl)o2)CC1`: the inhibition is 31.8% (active).

As for `O=C(CSc1ncn[nH]1)Nc1ccnc2ccccc12`, the inhibition is 0.32% (inactive). The value for `O=C1C=CC(=O)N1c1ccc(N2CCCCC2)cc1` was 90.5% (active); that for `COC(=O)CNC(c1ccccc1Cl)c1cc(Br)ccc1NC(=O)CCN1CCOCC1` (stereo unspecified) was 21.5% (active); that for `COc1cccc(N2C(=O)CC(N3CCc4ccccc4C3)C2=O)c1` (stereo unspecified) was 4.88% (inactive). The value for `CN(CCO)c1ccc(/C=N/Nc2nncc3ccccc23)cc1` was -2.83% (inactive). Consider `O=C(CSc1nc2ccccc2s1)N=Nc1c(O)[nH]c2ccccc12`, for which the inhibition was 2.56% (inactive). The same measure for `COC(=O)[C@@]12CCCCC=C1N(CCc1ccc(Cl)cc1)C(=O)[C@H]2CC(=O)NCc1ccc(OC)c(OC)c1`: 1.14% (inactive); for `Cc1cccc(NC(=O)CSc2nnc(CCNC(=O)OC(C)(C)C)o2)c1C`: -1.24% (inactive); for `COC(=O)C1CN(CC(C)C)CCS(=O)(=O)N1Cc1ccc(F)cc1` (stereo unspecified): 1.47% (inactive). Consider `O=C(CCNC(=O)c1ccccc1)NN=Cc1ccc(Br)o1`, for which the inhibition is 24.6% (active). For `COc1ccc(/C=C2/S/C(=N/N=C3\CC4CCC3(C)C4(C)C)NC2=O)cc1` (stereo unspecified), the inhibition is -3.61% (inactive).

In the case of `CN1C(=O)C(Br)(Br)CC1c1cccnc1` (stereo unspecified), the inhibition is 1.18% (inactive). For the compound `CCS(=O)(=O)c1cc([N+](=O)[O-])c(Sc2ccccc2N)s1`, the inhibition was 66.1% (active). On to `Cc1ccc(Cn2cc(CN3[C@@H](CC(C)C)COc4ccc(Cl)cc4S3(=O)=O)nn2)cc1`, for which the inhibition was -3.14% (inactive).

Take `COC(=O)[C@]12C[C@H](CC(=O)NCc3ccccc3)C(=O)N(CCc3ccc(OC)c(OC)c3)C1=C[C@H](C(C)(C)C)O[C@@H]2C`: the inhibition was -1.11% (inactive). With `N#CCC[C@H]1CC[C@]2(CCCN(Cc3ccc(Cl)cc3)C2)O1`, the inhibition is 1.93% (inactive). Turning to `CCCCC(=O)NC(c1ccc(OC)c(OC)c1)c1ccc2cccnc2c1O` (stereo unspecified), the inhibition was -1.04% (inactive).

In the case of `O=[N+]([O-])/C=C/c1ccc2c(ccn2Cc2ccccc2)c1`, the inhibition is 24.4% (active).

Regarding `COc1ccc(C(=O)N2CCN(c3ccc(C(C)=O)cc3F)CC2)cc1S(=O)(=O)NC1CC1`, the inhibition is 2.01% (inactive). In the case of `CC(=O)NC1=NC(=O)CS1`, the inhibition is 71.7% (active). With `Cc1ccccc1-c1ccc2c(c1)O[C@@H](CN(C)Cc1ccc(C(=O)O)cc1)[C@@H](C)CN([C@H](C)CO)S2(=O)=O`, the inhibition is -1.8% (inactive). `COc1ccc(C2Nc3ccccc3C(=O)N2Cc2cccs2)cc1COc1c(C)cccc1C` (stereo unspecified): the inhibition is -1.12% (inactive). Turning to `O=C(OCC(O)C(O)COC(=O)c1ccccc1)c1ccccc1` (stereo unspecified), the inhibition is 1.36% (inactive). For `Cc1ccc(Cn2cc(CN3[C@@H](C)COc4cc(Br)ccc4S3(=O)=O)nn2)cc1`, the inhibition was 0.27% (inactive). Turning to `O=C(OCC#CCSc1nnc(-c2ccco2)o1)c1ccc(F)cc1`, the inhibition was -2.56% (inactive).

As for `O=C(O)c1ccc(NN=CC2=C(N3CCOCC3)/C(=C/c3ccccc3)CC2)cc1`, the inhibition was 23.8% (active). Turning to `COc1ccccc1OCCC(=O)OCC(=O)NCc1ccccc1`, the inhibition was 0.43% (inactive). As for `CN(C)Cc1cn(-c2ccc(-c3noc4c3C(=O)N(CC(=O)N3CCOCC3)CC4)cc2)nn1`, the inhibition is 3.49% (inactive). Consider `C[C@@H]1CN([C@@H](C)CO)C(=O)c2cccc(NC(=O)Nc3cccc4ccccc34)c2O[C@H]1CN(C)S(=O)(=O)c1ccccc1F`, for which the inhibition is -7.41% (inactive). For `Cc1ccc(C(=O)NCC(=O)NC2CC2)cc1`, the inhibition was -3.08% (inactive).

`O=C(CNS(=O)(=O)c1ccccc1F)N1CCN(c2ccccn2)CC1`: the inhibition was 2.96% (inactive). In the case of `CCOc1ccc(C(=O)CCC(=O)Nc2ccncc2)cc1`, the inhibition is -2.2% (inactive). On to `CCc1ccc(-n2c(=S)sc3c(=O)n(-c4ccccc4OC)c(=S)[nH]c32)cc1`, for which the inhibition is 84.4% (active). As for `Cc1nnc(SCC2=C(C(=O)O)N3C(=O)C(NC(=O)Cn4nc(C)c(Cl)c4C)C3SC2)s1` (stereo unspecified), the inhibition was 34.1% (active). The same measure for `COc1ccccc1C(=O)CSc1nnc(-c2ccccn2)n1-c1ccccc1`: -1.16% (inactive). The same measure for `CSc1cccc(NC(=O)CN2C(=O)COc3ccc(S(=O)(=O)N4CCOCC4)cc32)c1`: -1.34% (inactive); for `CN1CCc2nc(SC(C(=O)O)c3ccccc3)c(C#N)c(-c3cccs3)c2C1` (stereo unspecified): 11.9% (inactive). The value for `O=C(CSc1nnc(-c2cccc(Cl)c2)n1Cc1ccco1)Nc1ccc(OCc2ccccc2)cc1` was -2.9% (inactive); that for `O=S(=O)(NCC1OCCc2ccccc21)c1ccccc1` (stereo unspecified) was 1.74% (inactive); that for `CC(=O)N1CC(C)c2scc(C)[n+]2-c2ccccc21` (stereo unspecified) was 53.9% (active).

Consider `C=CCN1C(=O)[C@@H](CC(=O)NCC2CCCCC2)[C@]2(C(=O)OC)CCCCC=C12`, for which the inhibition was -0.92% (inactive). For the compound `C[n+]1ccc(/C=C/c2c[nH]c3ccccc23)cc1`, the inhibition is 4.53% (inactive).

As for `O=C(CN1CCCc2ccccc21)NCc1ccc(F)cc1`, the inhibition was -5.39% (inactive). The same measure for `CCOC(=O)C1CCN(C(=O)C(C)(C)NC(=O)Nc2ccc(F)c(F)c2)CC1`: -1.45% (inactive); for `O=C(C(=O)N1CCN(c2ccccc2)CC1)c1ccc2c(c1)OCO2`: 0.48% (inactive). On to `CCc1ccc(NC2Nc3cc(C)nn3S2)cc1` (stereo unspecified), for which the inhibition was 30.6% (active). For the compound `O=C(c1ccc(S(=O)(=O)NCc2ccco2)cc1)N1CCN(c2ccccc2)CC1`, the inhibition was -5.34% (inactive).

`NS(=O)(=O)c1cc(C(=O)OCC(=O)NNC(=O)c2ccccc2)ccc1Cl`: the inhibition was -1.9% (inactive). Take `CC(C)CNC(=O)OCc1cn(Cc2ccc(F)cc2)nn1`: the inhibition is -6.07% (inactive). On to `CC(=O)NC(CC(=O)Nc1nc(-c2ccccc2)c(C(C)=O)s1)c1ccccc1` (stereo unspecified), for which the inhibition is 1.97% (inactive). As to `CCOC(=O)[C@@]12CCC3=C1N(CCC3)C(=O)[C@H](CC(=O)N1CCN(C(=O)c3ccco3)CC1)C2`, the inhibition was -2.33% (inactive). In the case of `O=C(NCCCc1ccccc1)[C@H](Cc1ccccc1)NC1(C(=O)NCCc2c[nH]c3ccccc23)CCC1`, the inhibition was 4.62% (inactive).

For the compound `COC(=O)C1CN(CC(C)C)CCS(=O)(=O)N1Cc1ccc(C)cc1` (stereo unspecified), the inhibition was 6.76% (inactive). The same measure for `COc1cccc2c1C(=O)c1c(O)c3c(c(O)c1C2=O)CC(O)(C(C)=NNC(=O)c1ccc(Cl)c(Cl)c1)CC3OC1CC(N)C(O)C(C)O1` (stereo unspecified): 179% (active); for `Clc1cccc2c1C1CC2CCN1Cc1ccccc1` (stereo unspecified): -1.44% (inactive). Take `NS(=O)(=O)c1ccc(NC(=S)NNC(=O)c2cccs2)cc1`: the inhibition was 0.74% (inactive).

Take `CC(C)(C)c1ccc(C(=O)Nc2cc(Cl)c(Br)cc2C(=O)O)cc1`: the inhibition is -1.7% (inactive). As for `Cc1ccc(C)c(S(=O)(=O)N(C)c2ccc(OC(=O)C3CCN(C(=O)c4ccc(F)cc4)CC3)cc2)c1`, the inhibition was 0.47% (inactive). The same measure for `CCOC(=O)C1=C(C)NC2=C(C(=O)CC(C)(C)C2)C1c1ccc2c(c1)OCO2` (stereo unspecified): -1.8% (inactive); for `COc1ccccc1CNC(=O)C1CCN(S(=O)(=O)c2ccc3c(c2)CC(C)N3C(=O)C2CC2)CC1` (stereo unspecified): 0.46% (inactive). As to `N=c1c2c3c(sc2nc2n1CCCCC2)CCCC3`, the inhibition is -1.83% (inactive).

As for `Cc1ccccc1CN1C[C@@H]2C[C@@H](c3ccc4nsnc4c3)N3CCC[C@@]23C1=O`, the inhibition is 1.62% (inactive). Turning to `Nc1ccccc1C(=O)NC1CCCCNC1=O` (stereo unspecified), the inhibition is -3.31% (inactive). As for `CC(C)CSc1nnc(-c2cccnc2)n1Cc1ccccc1`, the inhibition was 1.95% (inactive). On to `CC1Cc2ccccc2N1CC(=O)Nc1ccc(S(N)(=O)=O)cc1` (stereo unspecified), for which the inhibition was -0.96% (inactive).

As to `N#CC1(NC(=O)COC(=O)Cc2n[nH]c(=O)c3ccccc23)CCCCC1`, the inhibition was 1.07% (inactive). Consider `CC(C)=C1C2CCC1C1C(=O)N(NC(=O)c3ccco3)C(=O)C21` (stereo unspecified), for which the inhibition is -2.54% (inactive).

With `CCOC(=O)CSc1nnc(CNc2ccc(F)cc2)o1`, the inhibition is -0.98% (inactive). Consider `COc1ccc(N2C(=O)CC(N3CCC(C(N)=O)CC3)C2=O)cc1` (stereo unspecified), for which the inhibition is 62.3% (active). Consider `COC(=O)c1cc(S(=O)(=O)N2CCN(C(=O)C3CCCO3)CC2)cn1C` (stereo unspecified), for which the inhibition is -1.95% (inactive). As for `COc1cccc(-c2nn(-c3ccccc3)cc2/C=C(\C#N)C(=O)NCCCn2ccnc2)c1`, the inhibition is -2.79% (inactive). Take `O=C(c1cc(-c2ccco2)nc2ccccc12)N(Cc1nnc(-c2ccc(Cl)cc2)o1)C1CC1`: the inhibition was 22.5% (active).

On to `COc1ccc(NC(=O)CSc2nc(SC)ns2)c(OC)c1`, for which the inhibition is 36.5% (active).

As to `CN(C)CC(=O)N[C@@H]1C[C@@H]2O[C@H](CO)CC[C@@H]2O[C@@H]1CCc1ccc(C#Cc2ccccc2)cc1`, the inhibition is -0.26% (inactive). As to `CC(C)NC(=O)C(c1ccc(F)cc1)N(C(=O)CCC(=O)Nc1ccccn1)c1ccccc1F` (stereo unspecified), the inhibition is -0.59% (inactive). On to `Cn1c(=O)c2cn(-c3cccc4ccccc34)cc2n(C)c1=O`, for which the inhibition was -1.91% (inactive). The value for `C=CCSC1=C(C#N)C(c2cc(Br)c(O)c(OC)c2)CC(=O)N1` (stereo unspecified) was 23.6% (active). For `Cc1cccc(N(CC(=O)N2CCCC2)S(C)(=O)=O)c1C`, the inhibition was 0.79% (inactive).

Regarding `CCCCSc1[nH]c(=O)c(C(=O)OCC)cc1C#N`, the inhibition is 5.58% (inactive). The value for `CC(C)[C@@H](C)/C=C/[C@@H](C)[C@H]1CC[C@@H]2[C@]1(C)CCC1[C@]23C=C[C@]2(C[C@@H](O)CC[C@]12C)N(c1ccc([N+](=O)[O-])cn1)O3` (stereo partly specified) was 1.5% (inactive); that for `Oc1ccc2ccc3cccc[n+]3c2c1` was 187% (active).
